Legend:
[1] = target: CDK3/Cyclin E (Homo sapiens) (UniProt P24864+Q00526); conditions: at 1 µM;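 further: each figure is a mean percent inhibition of the CDK3/cyclin E complex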
[2] = target: Cyclin-dependent kinase 4 (Homo sapiens) (UniProt P11802); conditions: at 0.1 µM
[3] = target: Cyclin-dependent kinase 4 (Homo sapiens) (UniProt P11802); conditions: at 1 µM
[4] = target: Cyclin-dependent kinase 5 (Homo sapiens) (UniProt Q00535); conditions: at 0.1 µM
[5] = target: Cyclin-dependent kinase 5 (Homo sapiens) (UniProt Q00535); conditions: at 1 µM
[6] = target: Cyclin-dependent kinase 6 (Homo sapiens) (UniProt Q00534); conditions: at 0.1 µM
Sequence of Cyclin-dependent kinase 6 (Homo sapiens) (Q00534 whole entry): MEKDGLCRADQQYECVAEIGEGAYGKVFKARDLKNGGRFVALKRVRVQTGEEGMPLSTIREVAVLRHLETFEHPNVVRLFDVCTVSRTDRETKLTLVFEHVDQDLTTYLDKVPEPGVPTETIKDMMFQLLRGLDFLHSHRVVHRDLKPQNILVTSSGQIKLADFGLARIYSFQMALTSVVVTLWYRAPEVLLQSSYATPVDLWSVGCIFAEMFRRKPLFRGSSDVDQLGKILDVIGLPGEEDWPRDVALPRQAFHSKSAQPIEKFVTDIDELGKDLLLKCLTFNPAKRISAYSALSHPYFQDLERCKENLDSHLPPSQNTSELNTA

[7] = target: Cyclin-dependent kinase 6 (Homo sapiens) (UniProt Q00534); conditions: at 1 µM
[8] = target: Dual specificity protein kinase CLK2 (Homo sapiens) (UniProt P49760); conditions: at 0.1 µM
Sequence of Dual specificity protein kinase CLK2 (Homo sapiens) (P49760 whole entry, looked up): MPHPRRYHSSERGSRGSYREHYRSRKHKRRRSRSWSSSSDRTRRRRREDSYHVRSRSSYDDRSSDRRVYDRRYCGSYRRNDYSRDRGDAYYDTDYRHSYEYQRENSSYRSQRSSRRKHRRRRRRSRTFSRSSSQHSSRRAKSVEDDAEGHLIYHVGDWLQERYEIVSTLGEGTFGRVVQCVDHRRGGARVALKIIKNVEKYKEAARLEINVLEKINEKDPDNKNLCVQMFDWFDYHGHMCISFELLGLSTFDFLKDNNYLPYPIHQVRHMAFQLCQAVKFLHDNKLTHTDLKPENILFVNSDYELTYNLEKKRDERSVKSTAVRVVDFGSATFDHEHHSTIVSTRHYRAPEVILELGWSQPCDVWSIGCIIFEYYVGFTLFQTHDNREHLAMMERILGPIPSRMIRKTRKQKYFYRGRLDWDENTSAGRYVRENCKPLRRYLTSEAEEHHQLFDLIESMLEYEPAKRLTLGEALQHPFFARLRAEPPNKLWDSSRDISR

[9] = target: Dual specificity protein kinase CLK2 (Homo sapiens) (UniProt P49760); conditions: at 1 µM
[10] = target: Dual specificity protein kinase CLK3 (Homo sapiens) (UniProt P49761); conditions: at 0.1 µM
Sequence of Dual specificity protein kinase CLK3 (Homo sapiens) (P49761 whole entry, looked up): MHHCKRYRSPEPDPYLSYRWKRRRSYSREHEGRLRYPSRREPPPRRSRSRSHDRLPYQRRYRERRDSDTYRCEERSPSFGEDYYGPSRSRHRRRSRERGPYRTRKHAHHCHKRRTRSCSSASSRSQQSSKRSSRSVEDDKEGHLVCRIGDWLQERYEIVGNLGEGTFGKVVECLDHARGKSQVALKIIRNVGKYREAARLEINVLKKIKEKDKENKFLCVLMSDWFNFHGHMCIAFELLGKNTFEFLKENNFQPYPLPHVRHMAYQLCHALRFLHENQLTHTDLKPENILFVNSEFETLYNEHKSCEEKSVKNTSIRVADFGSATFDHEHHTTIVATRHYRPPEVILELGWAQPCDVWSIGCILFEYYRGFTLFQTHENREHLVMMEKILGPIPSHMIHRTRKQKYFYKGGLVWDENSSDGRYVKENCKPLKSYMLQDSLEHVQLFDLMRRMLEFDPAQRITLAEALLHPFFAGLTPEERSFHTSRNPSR

Sequence of CDK3/Cyclin E (Homo sapiens) (P24864 whole entry, looked up): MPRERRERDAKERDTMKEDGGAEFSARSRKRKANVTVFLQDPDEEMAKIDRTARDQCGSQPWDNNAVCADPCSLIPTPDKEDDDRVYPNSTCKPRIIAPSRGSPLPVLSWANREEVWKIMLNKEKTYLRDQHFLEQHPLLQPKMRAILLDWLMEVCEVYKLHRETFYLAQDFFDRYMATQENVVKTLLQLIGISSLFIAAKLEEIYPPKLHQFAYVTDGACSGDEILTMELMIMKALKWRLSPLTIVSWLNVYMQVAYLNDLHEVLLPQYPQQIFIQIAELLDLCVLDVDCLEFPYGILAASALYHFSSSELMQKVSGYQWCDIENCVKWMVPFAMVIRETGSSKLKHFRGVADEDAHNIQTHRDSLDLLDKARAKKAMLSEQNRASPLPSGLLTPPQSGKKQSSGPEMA
Sequence of CDK3/Cyclin E (Homo sapiens) (Q00526 whole entry, looked up): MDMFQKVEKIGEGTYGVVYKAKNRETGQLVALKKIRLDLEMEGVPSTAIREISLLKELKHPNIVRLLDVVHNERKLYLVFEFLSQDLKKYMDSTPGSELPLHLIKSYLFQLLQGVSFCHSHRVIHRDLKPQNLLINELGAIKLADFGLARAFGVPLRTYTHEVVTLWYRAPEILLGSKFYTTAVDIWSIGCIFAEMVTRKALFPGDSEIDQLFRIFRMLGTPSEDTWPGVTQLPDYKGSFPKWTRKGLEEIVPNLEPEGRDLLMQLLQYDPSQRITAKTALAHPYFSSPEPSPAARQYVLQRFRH
Sequence of Cyclin-dependent kinase 4 (Homo sapiens) (P11802 whole entry): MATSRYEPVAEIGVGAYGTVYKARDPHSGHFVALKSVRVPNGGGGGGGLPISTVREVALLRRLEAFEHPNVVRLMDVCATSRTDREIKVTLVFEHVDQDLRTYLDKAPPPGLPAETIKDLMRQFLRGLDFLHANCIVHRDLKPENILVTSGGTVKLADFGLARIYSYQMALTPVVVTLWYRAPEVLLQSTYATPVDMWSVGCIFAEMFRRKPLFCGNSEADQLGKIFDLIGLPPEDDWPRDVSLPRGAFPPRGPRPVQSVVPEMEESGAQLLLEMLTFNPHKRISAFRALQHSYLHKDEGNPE
Sequence of Cyclin-dependent kinase 5 (Homo sapiens) (Q00535 whole entry, looked up): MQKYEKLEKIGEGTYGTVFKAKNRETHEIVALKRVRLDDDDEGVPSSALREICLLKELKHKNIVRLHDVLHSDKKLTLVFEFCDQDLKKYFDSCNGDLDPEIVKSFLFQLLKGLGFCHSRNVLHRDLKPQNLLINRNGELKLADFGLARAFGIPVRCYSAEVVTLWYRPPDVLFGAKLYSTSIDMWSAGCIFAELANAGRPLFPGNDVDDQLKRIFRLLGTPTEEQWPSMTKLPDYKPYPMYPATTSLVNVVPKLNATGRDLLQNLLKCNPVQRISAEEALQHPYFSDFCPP

Row | SMILES | inhibition [1] [%] | inhibition [2] [%] | inhibition [3] [%] | inhibition [4] [%] | inhibition [5] [%] | inhibition [6] [%] | inhibition [7] [%] | inhibition [8] [%] | inhibition [9] [%] | inhibition [10] [%]
1 | CCc1nn2ncccc2c1-c1ccnc(NC2CC2)n1 | 2.56 | 5.47 | 17.6 | 0.79 | 6.84 | 0.16 | 10.1 | 0.1 | 3.21 | 0.31
2 | c1ccc(COc2ccc(Nc3ncnc4ccc(-c5ccco5)cc34)cc2)cc1 | -1.75 | -0.08 | 2.95 | 0.18 | 1.53 | -2.29 | -1.6 | 0.31 | -0.79 | -0.79
3 | CCn1c(-c2nonc2N)nc2c(C#CC(C)(C)O)ncc(OC3CCNCC3)c21 | -2.14 | 2.68 | 3.11 | 0.91 | 2.08 | -2.96 | -1.44 | 2.21 | 18 | 0.62
4 | N#Cc1c(NC(=O)CN2CCOCC2)sc2c1CCCC2 | 0.79 | 6.39 | 5.4 | 4.75 | 5.34 | 5.33 | 7.63 | 1.09 | 2.7 | 4.98
5 | [O-][S+]1CCN(Cc2ccc(-c3ccc4ncnc(Nc5ccc(OCc6cccc(F)c6)c(Cl)c5)c4c3)o2)CC1 | -2.03 | 3.89 | 6.99 | 4 | 3.88 | 0.87 | 3.99 | 1.02 | -0.02 | 1.18
6 | COc1ccc(-c2cc(-c3c[nH]nc3-c3ccccn3)ccn2)cc1 | 0.46 | 2.18 | 1.82 | 1.02 | 1.41 | 4.13 | -0.9 | 0.77 | 0.26 | 3.07
7 | CC(=O)NCc1cccc(C#Cc2cncnc2Nc2ccc(OCc3cccc(F)c3)c(Cl)c2)c1 | -1.44 | 1.51 | 5.22 | 1.7 | 5.29 | -2.35 | 5.05 | 1 | -0.78 | 0.32
8 | Cc1ccc2c(-c3ccnc(Nc4ccccc4)n3)c(-c3ccc(F)cc3)nn2n1 | 2.55 | 6.51 | 6.75 | 0.32 | 2.21 | 3.66 | 5.2 | 2.31 | 2.23 | 1.04
9 | CCCN(CCS(C)(=O)=O)Cc1ccc(-c2ccc3ncnc(Nc4ccc(OCc5cccc(F)c5)c(Cl)c4)c3c2)o1 | -1.26 | 1.25 | 5.06 | 2.08 | 6.83 | 1.99 | 7 | 1.46 | 0.75 | 1.51
10 | CC(C)(CO)CNC(=O)c1ccc2c(c1)/C(=N/Nc1ccc(S(N)(=O)=O)cc1)C(=O)N2 | 88.5 | 13.6 | 54.6 | 40.6 | 75.1 | 9.84 | 59.1 | 11.8 | 61.9 | -0.48
11 | CCn1c(-c2nonc2N)nc2ccccc21 | 1.41 | 1.45 | 3.08 | 0.59 | 1.17 | 1.48 | 1.55 | 2.35 | 4.78 | 1.2
12 | O=C(O[C@H]1CN[C@H](C#Cc2cc3ncnc(Nc4ccc(Cc5ccccc5)cc4)c3s2)C1)N1CCOCC1 | -1.05 | 0.77 | 1.9 | 0.05 | 1.12 | -3.24 | -1.41 | 0.36 | -0.46 | 0.27
13 | Clc1ccc(-c2nn3ncccc3c2-c2ccnc(Nc3ccccc3)n2)cc1 | -0.36 | 1.45 | 2.58 | 0.66 | 1.41 | 1.16 | 4.53 | -0.96 | 1.58 | 1.63
14 | NC(=O)c1sc(-n2cnc3ccc(C(F)(F)F)cc32)cc1OCc1ccccc1Br | -2.34 | 1.68 | 2.94 | -0.39 | -0.71 | -0.29 | 1.76 | 3.14 | 27.6 | 2.31
15 | COc1cc2ncn(-c3cc(OCc4ccccc4C(F)(F)F)c(C(=O)N(C)C)s3)c2cc1OC | -0.96 | 1.04 | 1.39 | 0.01 | -0.22 | -1.98 | -0.75 | -0.32 | 2.04 | 0.46
16 | CN1CCC(n2cnc(-c3ccc(F)cc3)c2-c2ccnc(Nc3ccccc3)n2)CC1 | -2.19 | 1.36 | 2.55 | 0.25 | 1 | 3.89 | 0.2 | 1.64 | 1.56 | 0.75
17 | COc1cc(N2CCN(C(C)C)CC2)ccc1Nc1nc(Nc2ccc(F)cc2C(N)=O)c2cc[nH]c2n1 | 0.34 | 1.59 | 5.82 | 0.74 | 0.58 | -2.83 | 2.77 | 37.3 | 88.4 | 1.64

Row | SMILES | inhibition [1] [%] | inhibition [2] [%] | inhibition [3] [%] | inhibition [4] [%] | inhibition [5] [%] | inhibition [6] [%] | inhibition [7] [%] | inhibition [8] [%] | inhibition [9] [%] | inhibition [10] [%]
18 | Fc1ccc(-c2nn3ccccc3c2-c2ccncc2)cc1 | -1.11 | 1.37 | 2.18 | 0.46 | 0.96 | -1.88 | 2.7 | 0.24 | 1.47 | 0.63
19 | COC(=O)Nc1nc2ccc(S(=O)(=O)c3ccc(NC(=O)Nc4cc(C(F)(F)F)ccc4F)cc3)cc2[nH]1 | -2.43 | 2.72 | 4.04 | 1.61 | 2.38 | 0.21 | 2.9 | 0.38 | 1.96 | 0.87
20 | CCN(CC)S(=O)(=O)c1ccc(OC)c(Nc2ncc(-c3ccccc3)o2)c1 | -0.01 | 1.62 | 2.74 | 0.99 | 2.21 | 5.19 | 2.95 | 4.15 | 40.3 | 0.64
21 | c1ccc(-c2nc3n(c2-c2ccc4c(c2)OCO4)CCC3)nc1 | 0.43 | 2.02 | 2.7 | 0.64 | 1.86 | -1.72 | 3.55 | 0.44 | -1.18 | 3.62
22 | Nc1ncc(-c2cccc(S(N)(=O)=O)c2)c2scc(-c3ccc(F)c(Cl)c3)c12 | -4.84 | 1.97 | 3.55 | 1.01 | 2.29 | -0.13 | 1.9 | 2.7 | -0.72 | 1.16
23 | Cc1ccc(O)cc1Nc1ccnc2cc(-c3ccccn3)ccc12 | -0.7 | 3.48 | 4.45 | 0.73 | 1.9 | 1.92 | 4.31 | 1.89 | 3.5 | 2.09
24 | COc1ccc2c(-c3ccnc(Nc4cccc(OC(F)(F)F)c4)n3)cnn2n1 | 20.3 | 3.8 | 18 | 5.51 | 36.3 | 9.65 | 14.6 | 95.4 | 98.3 | 13.2
25 | Fc1ccc(-c2cc(-c3c[nH]nc3-c3ccccn3)ccn2)cc1 | -1.83 | 1.98 | 1.18 | -0.24 | -1.54 | -0.57 | 2.29 | 2.53 | 2.71 | 1.32
26 | CNC(=O)c1cncc(/C=C/c2ccccc2Cl)c1 | -0.07 | -1.43 | -0.33 | 0.19 | 2 | 2.81 | -1.1 | -0.38 | 0.35 | -0.85
27 | CS(=O)(=O)CCNCc1coc(-c2ccc3ncnc(Nc4ccc(OCc5ccccc5)cc4)c3c2)c1 | -1.98 | 1.27 | 3.49 | 0.65 | 2.1 | 0.39 | 3.6 | 3.24 | 1.86 | -0.2
28 | CNC(=O)c1cccc(C#Cc2cncnc2Nc2ccc(OCc3cccc(F)c3)c(Cl)c2)c1 | 3.72 | 2.35 | 3.08 | 1.3 | 2.33 | 4.83 | 1.6 | 0.38 | 2.72 | -0.87
29 | COc1ccc(CNC(=O)c2ccc(-c3cc(-c4nnc(C)o4)ccc3C)cc2)cc1 | -1.03 | 1.82 | 2.19 | 1.52 | 1.19 | -1.69 | -2.05 | 0.99 | 2.3 | 2.46
30 | COc1ccc(-c2cc3c(N)ncnc3o2)cc1 | 1.68 | 0.18 | 3.35 | 1.53 | 5.3 | -1.4 | 2.82 | 0.46 | 2.78 | 0.59
31 | O=S(=O)(CCNCc1ccc(-c2ccc3ncnc(Nc4ccc(OCc5cccc(F)c5)c(Cl)c4)c3c2)o1)c1ccccc1 | -1.98 | 4.84 | 5.57 | 0.05 | 1.21 | 0.74 | 2.65 | 0.01 | 1.31 | 0.95
32 | Cc1cccc2c1NC(=O)/C2=N\Nc1ccc(S(N)(=O)=O)cc1 | 2.03 | 3.28 | 5.14 | 0.68 | 2.95 | 5.03 | 10.7 | 1.48 | 2.98 | 1.44
33 | Nc1nc(-c2ccc(F)cc2)c(-c2ccc3ncccc3n2)s1 | 1.75 | 6.95 | 9.34 | 4.02 | 7.28 | 4.34 | 7.53 | 2.98 | 8.8 | 3.31
34 | Cc1cccc(Nc2ncc(-c3ccccc3)o2)c1 | 4.71 | 1.95 | 5.69 | 1.51 | 7.89 | -1.21 | 11.3 | 1.65 | 4.78 | 1.1
